FBW7 act – activators of human E3 ligase FBW7; Q969H0; AlphaScreen FBW7–phospho-cyclin E peptide binding, activator screen; normalized activity (activation), % at 26.1 µM; 650,000 compounds, 0.13% hits; AID 1259310; in the data active means normalized activity above about 1.9%;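 further: purified mutant Fbw7 with reduced substrate affinity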
Target sequence (Q969H0 whole entry, looked up): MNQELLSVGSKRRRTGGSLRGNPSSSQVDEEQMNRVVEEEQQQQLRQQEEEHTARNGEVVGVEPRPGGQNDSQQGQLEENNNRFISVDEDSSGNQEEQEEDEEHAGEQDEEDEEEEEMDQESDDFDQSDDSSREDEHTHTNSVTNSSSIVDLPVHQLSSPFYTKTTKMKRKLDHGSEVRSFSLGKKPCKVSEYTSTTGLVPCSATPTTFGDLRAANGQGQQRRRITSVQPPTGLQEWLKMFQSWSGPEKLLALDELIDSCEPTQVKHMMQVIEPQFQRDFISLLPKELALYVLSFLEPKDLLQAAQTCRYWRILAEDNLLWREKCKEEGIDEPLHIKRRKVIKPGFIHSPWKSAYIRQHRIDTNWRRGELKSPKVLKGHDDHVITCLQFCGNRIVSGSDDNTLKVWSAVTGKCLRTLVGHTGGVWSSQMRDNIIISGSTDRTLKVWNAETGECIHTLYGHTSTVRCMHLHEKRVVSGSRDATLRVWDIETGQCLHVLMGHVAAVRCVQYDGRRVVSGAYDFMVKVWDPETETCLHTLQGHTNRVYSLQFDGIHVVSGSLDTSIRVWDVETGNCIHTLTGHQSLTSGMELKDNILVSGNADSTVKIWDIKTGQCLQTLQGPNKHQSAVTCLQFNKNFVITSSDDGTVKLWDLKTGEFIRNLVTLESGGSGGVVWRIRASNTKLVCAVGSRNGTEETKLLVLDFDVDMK
GPR151 ag – activates the human receptor GPR151; Q8TDV0; PathHunter beta-arrestin GPR151 cells, luminescence; activation, % at 11.2 µM; 650,000 compounds, 1% hits; AID 1508602; in the data active means activation above about 4.9%;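 further: 0% = median of compound wells and 100% = cells with positive control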
MITF inh – blocks human microphthalmia-associated transcription factor; AlphaScreen MITF homodimerization, bead proximity signal; inhibition, % at 2.6 µM; 650,000 compounds, 0.91% hits; AID 1259374; in the data active means inhibition above about 50%;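 further: 0% = vehicle wells with protein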
TEAD-YAP block – TEAD-YAP interaction inhibition; HEK-TIYL cells, TEAD-Gal4/YAP UAS-luciferase luminescence; inhibition, % at 9.12 µM; 640,000 compounds, 1.4% hits; AID 1259422; in the data active means inhibition above about 32%;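 further: 0% = median of test compound wells and 100% = reference inhibitor wells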
GPR151 confirm – confirmation of human GPR151 activators. activation, % at 11.2 µM. GPR151 PathHunter beta-arrestin cells, luminescence, 90 min; % of EA-reagent control over plate median. 6,700 tested, under 10 active. shares compounds with GPR151 ag;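 active means mean percent activation across replicates above the confirmation screen cutoff of 4.91%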
GPR119 counter – activates human GPR119 in a GPR151 counter-screen; shares compounds with GPR151 ag; activation, % at 11.2 µM; GPR119 PathHunter beta-arrestin cells, luminescence, 90 min; 0 = compound-well median, 100 = enzyme-acceptor control; AID 1508611; 6,700 compounds, 0.3% hits;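 active means mean percent activation in the counterscreen above 29.09%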;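 further: counterscreen on off-target GPR119 to flag nonselective hits from the GPR151 activator screen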
* marks the source's active call; other numbers are inactive results; / = not tested or not shown. Most compounds without a hit are left out; they make up all but 3.5% or so of the library.

SMILES	FBW7 act	GPR151 ag	MITF inh	TEAD-YAP block	GPR151 confirm	GPR119 counter
CN(CC(=O)Nc1ccc(Cl)cc1)CC(=O)Nc1ccc(C(N)=O)cc1	0	5.4*	-6	4	0	-9
COc1ccc(/C=N\NC(=O)c2cnccn2)cc1OCc1ccccc1	0	5.8*	12	5	0	17
COc1cc(OC)c(NC(=O)Nc2noc3c2COc2ccccc2-3)cc1Cl	0	5.2*	3	7	1	-1
CCOC(=O)CSC1=C(C#N)C(c2ccco2)C(C(=O)Nc2ccccc2)=C(C)N1 (configuration not stated)	1	5.0*	-3	-8	1	-1
O=[N+]([O-])c1ccc(OCCCCn2cncn2)cc1	-1	-1	41	6	/	/
COc1ccccc1C(=O)NC1(C(F)(F)F)NC(=O)N(c2ccc(C)c(C)c2)C1=O (configuration not stated)	1	7.3*	-1	-5	0	-7
CC(=O)Nc1ccc(-c2cnc3cccc(-c4ccncc4)c3c2)cc1	0	5.0*	13	-13	0	-9
O=C(CN1CCCCCC1)N/N=C/c1ccccc1F	0	7.2*	18	-1	-1	2
CC1=C2C(O)C(=O)OC3CC4C(C)(C)C(=O)C=C[C@]4(C)C(CC1)[C@]23C (some centres not stated)	0	6.0*	-3	-6	0	7
Cc1ccc(C)n1-c1ccc(C(=O)N2CCC(C)CC2)cc1	0	1	11	11	/	/
Cc1cc(C)nc(SCC(=O)Nc2nc3ccccc3s2)n1	0	-1	-5	-4	/	/
O=C(CC1OCCN(Cc2ccccc2)C1=O)Nc1ccc2c(c1)OCO2 (configuration not stated)	0	9.9*	21	3	1	14
N#C/C(=C\c1cn(CC(=O)NCC2CCCO2)c2ccccc12)C(=O)NCc1cccs1 (configuration not stated)	0	1	-3	-4	/	/
CCc1ccc(C2CC(=O)NC(SCC(=O)Nc3ccc(F)cc3)=C2C#N)cc1 (configuration not stated)	0	-2	-2	27	/	/
Cc1cccc(-c2nnc(SCC(=O)Nc3cc(Cl)ccc3O)o2)c1	0	-4	17	-39	/	/
Cc1ccc2c(c1)CN(CCNC(=O)CCc1ccco1)CC(C)O2 (configuration not stated)	0	1	13	0	/	/
COc1ccc(C(=O)Nc2cccc3ccccc23)cc1OC	0	1	1	-3	/	/
O=C(CCN1C(=O)c2ccccc2S1(=O)=O)NC1CCCC1	1	1	14	1	/	/
COc1ccc(/C=C2\C=C(c3ccccc3)N(c3cccc(O)c3)C2=O)cc1Br	0	0	3	-1	/	/
Oc1ccc(Sc2ccc(O)cc2)cc1	0	0	3	-2	/	/
COc1cccc2cc(S(=O)(=O)c3ccc(F)cc3)c(=O)oc12	0	-1	6	-3	/	/
CC(=O)c1cccc(NC(=O)N2CCN(C/C=C/c3ccccc3)CC2)c1	0	0	-4	2	/	/
Cc1c(NC(=S)NC(=O)c2oc3ccccc3c2C)cccc1-c1nc2ccccc2s1	0	10*	-2	-9	1	18
Cc1ccc2nc(CN(C)Cc3ccc(Cl)cc3)cc(=O)n2c1	0	0	0	-2	/	/
Cn1cc(CC(=O)NCCN2CCN(Cc3ccccc3)CC2)c2ccccc21	0	5.2*	-13	4	-1	-9
SMILES	FBW7 act	GPR151 ag	MITF inh	TEAD-YAP block	GPR151 confirm	GPR119 counter
O=C(C[n+]1ccccc1)Nc1ccccc1C(=O)O	0	7.5*	-6	4	1	-2
COc1ccccc1-c1nnc(SCc2nnc(-c3cccc([N+](=O)[O-])c3)o2)n1C	0	6.3*	-9	10	1	7
CC1(C)C2CCC1(C)C(Nc1ccc(N)c([N+](=O)[O-])c1)(S(=O)(=O)O)C2[n+]1ccccc1 (configuration not stated)	0	5.6*	4	0	-1	-8
Cc1cccc(N2CCN(C(=O)c3ccccc3)CC2)c1C	0	1	24	14	/	/
Cc1cc(I)ccc1NCC(=O)NN	0	1	-10	-4	/	/
COc1cc(OC)cc(C(=O)Nn2c(-c3ccc(Cl)cc3)nc3ccccc3c2=O)c1	0	1	5	4	/	/

Screening data as filed in PubChem BioAssay.
